Compounds with a hit are over-represented: about 2.1% of the library has one in this group of screens.
APP 5UTR inh – APP translation inhibition; 0.82% of 190,000 active; inhibition, % at 2 µM; SH-SY5Y APP 5'UTR-luciferase reporter, luminescence;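 active = inhibition above a set limit, derived from the sample mean plus 3 SD, cut at about 45% in these data; inconclusive = one replicate passes the limit while the other fails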
BaF3 parental – reduces parental Ba/F3 cell viability, JAK2V617F counter-screen. CellTiter-Glo ATP luminescence. inhibition, % at 5.6 µM. 1.1% of 220,000 active;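 active = inhibition above a per-campaign cutoff, the mean inhibition of all tested compounds plus 3 SD, cut at about 27% in these data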;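 also: 0% = DMSO wells and 100% = JAK Inhibitor I control wells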
Ba/F3 V617F tox – loss of viability in JAK2V617F-driven Ba/F3 cells. Ba/F3 EpoR-JAK2V617F viability, ATP luminescence. inhibition, % at 5.6 µM. 1.1% of 220,000 active. AID 1446;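 active = inhibition above the campaign mean plus 3 SD over all tested compounds, cut at about 24% in these data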;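 also: cytokine-independent growth of Ba/F3 cells driven by EpoR plus mutant JAK2; 0% = DMSO-treated cells and 100% = JAK inhibitor I control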
IEC-6 tox-1 – counter-screen for KLF5 inhibitors: cytotoxicity in IEC-6 cells. IEC-6 cytotoxicity, luminescence viability. inhibition, % at 5 µM. 0.78% of 290,000 active. AID 1825;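 also: 0% = plate median of test compound wells and 100% = cytotoxic reference compound wells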
KLF5 inh – kruppel-like factor 5 inhibition; DLD-1 KLF5 promoter-luciferase reporter, luminescence; AID 1700; inhibition, % at 5 µM; 0.23% of 290,000 active;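 active = inhibition above a per-plate limit of that plate's mean compound inhibition plus 3 SD, cut at about 60% in these data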;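 also: 0% = DMSO wells and 100% = LY294002 at 200 µM; higher means less KLF5 promoter-driven luciferase light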
aSyn 5UTR inh – 5' untranslated region of α-synuclein, MLPCN primary screen | alpha-synuclein 5'UTR reporter, inhibitor activity | inhibition, % (tested at 7.5 µM) | 0.82% of 300,000 active | AID 1813; in the data active = inhibition above about 60%; inconclusive = no clear call, values can overlap the other calls;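 also: H4 neuroglioblastoma cells stably carrying SNCA 5'UTR luciferase fusion; 0% = DMSO wells and 100% = positive control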
BaF3 tox 2 – counter-screen for JAK2V617F inhibitors: parental Ba/F3 viability inhibitors; shares compounds with Ba/F3 V617F tox; CellTiter-Glo luminescence; cells kept alive by added IL-3; inhibition, % at 5.6 µM; 31% of 580 active; AID 1520;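 active = cell growth inhibition above the hit limit set in the earlier mutant JAK2 cell screen, cut at about 27% in these data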;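 also: plate controls were DMSO-treated cells for no effect and JAK Inhibitor I control wells for full effect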
JAK2V617F confrm – Ba/F3 EpoR-JAK2V617F viability loss, confirmation. inhibition, % at 5.6 µM. shares compounds with Ba/F3 V617F tox. CellTiter-Glo luminescence. 66% of 580 active;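 active = mean inhibition above the hit cutoff derived in the earlier primary screen, cut at about 25% in these data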;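 also: 0% = DMSO-treated cells and 100% = JAK inhibitor I control wells; higher means lower luminescence from reduced cell ATP and viability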
KLF5 inh confirm – confirmation of KLF5 inhibitors. shares compounds with KLF5 inh. DLD-1 KLF5 promoter firefly luciferase reporter, luminescence. inhibition, % at 4 µM. 79% of 610 active. AID 1834;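 active = inhibition above a set limit taken from the earlier primary screen, cut at about 63% in these data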;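 also: 0% = DMSO wells and 100% = LY294002 at 200 µM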
IEC-6 tox-2 – counter-screen for KLF5 inhibitors: cytotoxicity in rat IEC-6 cells. AID 1905. inhibition, % at 4 µM. 56% of 610 active. IEC-6 rat intestinal cells, viability luminescence. shares compounds with KLF5 inh; in the data active = inhibition above about 23%;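 also: cells exposed to compounds for 48 hours before viability read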
IEC-6 tox confirm – IEC-6 cytotoxicity, confirmation assay. shares compounds with IEC-6 tox-1. IEC-6 rat intestinal epithelial viability, luminescence. inhibition, % at 5 µM. 63% of 1,900 active. AID 1907;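 also: 0% = vehicle and 100% = reference cytotoxic drug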
* marks the source's active call; other numbers are inactive results; ? = inconclusive; . = no result given. Rule as the data show it, unless noted: active = inhibition above about 22%; inactive = the rest.

SMILES | APP 5UTR inh | BaF3 parental | Ba/F3 V617F tox | IEC-6 tox-1 | KLF5 inh | aSyn 5UTR inh | BaF3 tox 2 | JAK2V617F confrm | others
CCN(CC)c1ccc(-c2nn3c(-c4ccccc4OC)nnc3s2)cc1 | 94* | 87* | 93* | 93* | 80* | 83* | . | . | KLF5 inh confirm=91*;IEC-6 tox-2=72*;IEC-6 tox confirm=77*
COc1ccc(OCCCC(=O)Nc2cccc(C(C)=O)c2)cc1 | 7 | -1 | 73* | 89* | -20 | 2 | -6 | -4 | IEC-6 tox confirm=-10
COc1ccc(N/N=C/c2c(C(=O)O)ccc3ccccc23)cc1 | . | 40* | 35* | 41* | 73* | 56 | . | . | KLF5 inh confirm=91*;IEC-6 tox-2=7;IEC-6 tox confirm=36*
Nc1nc(CCl)nc(N(c2ccccc2)c2ccccc2)n1 | . | 1 | 97* | 90* | -9 | 8 | 4 | 99* | IEC-6 tox confirm=11
NC(=O)c1cc2c3ccccc3ccn2c1-c1ccccc1 | . | -5 | 70* | 38* | -12 | 113* | 63* | 95* | IEC-6 tox confirm=61*
CC(=O)Nc1ccc(/C=C2\CCc3ccccc3C2=O)cc1 | . | . | . | 2 | -215 | -118 | . | .
CCN(CC)S(=O)(=O)c1ccc(N/N=C/c2ccc(O)cc2O)nc1 | 81* | 6 | 50* | 16 | 72* | 90* | 83* | 93* | KLF5 inh confirm=81*;IEC-6 tox-2=9
Cc1cccc(C2c3[nH]c4ccccc4c3CCN2Cc2ccc(C)s2)n1 (stereo unspecified) | -9 | -1 | 27* | -1 | 24 | -35 | -1 | 9
C/C(=N\Nc1ccc2nncn2n1)c1ccccn1 | . | 69* | 76* | 2 | 68* | 94* | . | . | KLF5 inh confirm=76*;IEC-6 tox-2=83*
CCNC(=O)CC1C(=O)N(c2cccc(C)c2)C(=O)N1CCC(C)C (stereo unspecified) | . | . | . | -1 | -10 | 1 | . | .
CCOC(=O)C1=C(C)NC(=S)NC1c1ccc(OCC(=O)N2CCCCC2)cc1 (stereo unspecified) | . | . | . | -3 | -14 | -14 | . | .
CCCC(=O)Nc1nnc(S(=O)(=O)N(CC)c2ccc(OC)cc2)s1 | . | . | . | 3 | -29 | 29 | . | .
CCOc1ccc(C(C(=O)NCC2CCCO2)N(Cc2cccs2)C(=O)c2snc(C(N)=O)c2N)cc1 (stereo unspecified) | . | . | . | 10 | 16 | 13 | . | .
COc1ccc(OC)c2c1C(=O)C(Cl)=C(Cl)C2=O | . | -4 | 66* | 86* | 7 | -89 | 84* | 92* | IEC-6 tox confirm=63*
CCC1=Nc2cc(C(=O)NCCN3CCCC3)ccc2Sc2ccccc21 | . | . | . | -1 | 0 | -32 | . | .
CCOc1ccc(S(=O)(=O)Nc2cc(OC)ccc2OC)cc1 | 93* | 80* | 80* | 90* | 73* | 81* | . | . | KLF5 inh confirm=83*;IEC-6 tox-2=59*;IEC-6 tox confirm=62*
CN(C)c1ncnc2c1ncn2C1OC(CO)C(O)C1O (stereo unspecified) | 40 | 13 | 8 | 51* | 65* | 108* | . | . | KLF5 inh confirm=70*;IEC-6 tox-2=48*;IEC-6 tox confirm=71*
Cc1noc(C)c1CSc1nc2ccccc2c(=O)n1-c1ccccc1 | 24 | 26 | 29* | 30* | 7 | 1 | 33* | 54* | IEC-6 tox confirm=38*
CCOC(=O)c1cccc(NC(=O)Nc2ccc(OCC)cc2)c1 | -16 | 4 | 4 | -1 | -19 | 56 | . | .
COc1ccc(-c2[nH]ncc2CN2CCC(O)(c3ccc(Cl)cc3)CC2)cc1 | . | 11 | 41* | 34* | -7 | 87* | 34* | 41* | IEC-6 tox confirm=23*
Cc1ccc(Cl)cc1N1CCN(C(CC(C)C)c2nnnn2CC2CCCO2)CC1 (stereo unspecified) | 6 | 3 | -2 | -4 | -10 | -15 | . | .
COc1cc(C)c(C(C)C)cc1S(=O)(=O)n1cnc(C)c1 | -12 | 16 | 63* | 36* | 37 | 64* | 61* | 92* | IEC-6 tox confirm=51*
CCCCCOC(=O)c1[nH]c2c(c1C)C(=O)CC(c1ccco1)C2 (stereo unspecified) | 95* | 95* | 95* | 94* | 79* | 54 | . | . | KLF5 inh confirm=88*;IEC-6 tox-2=77*;IEC-6 tox confirm=79*
Cc1ccc(OCCC(=O)OC(C)C(=O)Nc2c(C)n(C)n(-c3ccccc3)c2=O)cc1 (stereo unspecified) | . | . | . | . | . | -16 | . | .
COC(=O)c1[nH]c2c(c1C)C(=O)CC(c1ccccc1)C2 (stereo unspecified) | 96* | 75* | 74* | 87* | 72* | 28 | . | . | KLF5 inh confirm=88*;IEC-6 tox-2=72*;IEC-6 tox confirm=64*
SMILES | APP 5UTR inh | BaF3 parental | Ba/F3 V617F tox | IEC-6 tox-1 | KLF5 inh | aSyn 5UTR inh | BaF3 tox 2 | JAK2V617F confrm | others
Cc1cc2c(cc(C(=O)OCC(=O)NCc3cccs3)n2C(C)C)o1 | 75* | 18 | 37* | 77* | 58 | 39 | 41* | 90* | IEC-6 tox confirm=55*
O=C(Cc1ccc(Cl)cc1)Nc1cc(S(=O)(=O)N2CCOCC2)ccc1N1CCCC1 | 20 | -2 | 1 | -7 | -4 | 10 | . | .
CC1CCN(Cc2c(C(=O)N/N=C/c3cc(Cl)ccc3O)nnn2-c2nonc2N)CC1 | . | . | . | 50* | 69* | 62* | . | . | KLF5 inh confirm=86*;IEC-6 tox-2=42*;IEC-6 tox confirm=49*
Cc1ccc(Nc2n[nH]c(C)c2[N+](=O)[O-])cc1 | -54 | 6 | 0 | -4 | -146 | -221 | . | .
Cc1ccc2nc(Cl)nc(-c3ccccc3)c2c1 | -28 | 10 | 1 | 2 | 11 | 15 | . | .
CN(C)CCCN(C(=O)/C=C/c1cccs1)c1nc2ccc(F)cc2s1 | -31 | 13 | 6 | 0 | -10 | -14 | . | .
COc1ccccc1N=Nc1nc(-c2ccccc2)c(-c2ccccc2)[nH]1 | 4 | 7 | 3 | -4 | -22 | -16 | . | .
CCc1ccc(C2CC(=O)N3CN(c4ccccc4)CSC3=C2C#N)cc1 (stereo unspecified) | 1 | -1 | 3 | 4 | -7 | 12 | . | .
O=C(/C=C/c1ccccc1)c1ccc2c(c1)OCCCCO2 | -147 | 0 | 0 | 1 | -80 | -198 | . | .
COc1ccc(NC(=O)Cn2nnc(-c3ccccc3NC(=O)c3cccs3)n2)cc1 | 0 | -3 | -3 | 4 | 2 | -169 | . | .
COc1ccc(-c2nc(CS(=O)(=O)CC(=O)NCc3ccccc3OC)c(C)o2)cc1 | . | . | . | 0 | -23 | -1 | . | .
Cc1c(NC(=O)CN2CCCC(C)C2)ccc2nsnc12 (stereo unspecified) | 0 | 3 | 3 | 1 | 3 | 1 | . | .
O=C(CCl)NCc1cc(-c2ccc(Cl)cc2)no1 | -3 | 11 | 24* | 24* | 3 | -65 | 12 | 75* | IEC-6 tox confirm=31*
CC1Oc2ccccc2N(Cc2ccc(F)cc2)C1=O (stereo unspecified) | . | . | . | 12 | -14 | 21 | . | .
Cc1ccc(C)c(NC(=O)CSc2ncnc3nc[nH]c23)c1 | -12 | 5 | 3 | 1 | -23 | 23 | . | .
COC(=O)/C=C/S(=O)(=O)c1ccc(NC(C)=O)cc1 | 83* | 19 | 26* | 27* | -35 | -10 | 12 | 12 | IEC-6 tox confirm=0
O=S(=O)(c1cccs1)N1CCN(c2ccc(O)cc2)CC1 | . | -2 | 66* | 24* | -7 | 19 | 6 | 60* | IEC-6 tox confirm=6

Bioassay records from PubChem.
